For 78 molecules, Potency results are on record in PubChem BioAssay AID360 (National Center for Advancing Translational Sciences (NCATS), 2006).

Molecules are shown by their SMILES. Hit rate of the full screen: of about 48,000 compounds, about 550 (1.1%) were called active. Another 4% or so got no clear call; they are omitted. Shown is part of a subset that was picked to be rich in actives. Values without a mark were called inactive. Rule as the data show it: active = potency below about 15 µM; inconclusive = mostly about 16 µM to 33 µM; inactive = weaker than that.
Potency is read from the fitted curve at half-maximal effect.

Sequence of Lysosomal acid glucosylceramidase (Homo sapiens) (P04062 whole entry, looked up): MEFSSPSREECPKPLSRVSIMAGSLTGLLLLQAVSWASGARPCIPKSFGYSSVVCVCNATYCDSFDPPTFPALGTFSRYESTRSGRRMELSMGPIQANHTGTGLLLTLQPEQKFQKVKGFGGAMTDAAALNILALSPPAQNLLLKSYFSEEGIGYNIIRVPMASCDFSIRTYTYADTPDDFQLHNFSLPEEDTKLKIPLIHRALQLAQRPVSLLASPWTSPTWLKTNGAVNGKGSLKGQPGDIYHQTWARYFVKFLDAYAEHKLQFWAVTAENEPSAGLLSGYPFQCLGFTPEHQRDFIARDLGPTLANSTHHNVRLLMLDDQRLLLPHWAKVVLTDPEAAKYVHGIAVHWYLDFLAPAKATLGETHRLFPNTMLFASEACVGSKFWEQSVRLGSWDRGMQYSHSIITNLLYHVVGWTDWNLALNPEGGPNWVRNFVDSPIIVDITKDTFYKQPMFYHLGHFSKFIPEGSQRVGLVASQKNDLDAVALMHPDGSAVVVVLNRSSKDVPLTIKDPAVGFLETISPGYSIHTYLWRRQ

For this test, the target named is Lysosomal acid glucosylceramidase (Homo sapiens) (UniProt P04062). Nature of the test: Glucocerebrosidase.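 Also: the screen sought inhibitors.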 The note with it: purified enzyme, resorufin glucoside fluorescence (screen aimed at inhibitors), 20 min. The essentials:
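Compounds titrated against 0.2 nM normal enzyme, 30 uM resorufin beta-D-glucopyranoside substrate, citrate/phosphate buffer with taurocholate and tween-20, pH 5.9. Reaction ran 20 min at room temperature; fluorescence (Ex 548/Em 600) gave AC50.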
Regarding `CCc1nnc(NC(=O)c2ccc(S(=O)(=O)NC3CCCCC3)cc2)s1`, the Potency was 9.65 µM (active).

Consider `Cc1cc(C)n(-c2nc(SCC(=O)N3CCCC3)c3c4c(sc3n2)CCCC4)n1`, for which the Potency was greater than 76.9 µM.

Consider `CN1CCN(c2nc3c(c(=O)[nH]c(=O)n3C)n2Cc2cccc3ccccc23)CC1`, for which the Potency was greater than 76.9 µM.

As to `CCCn1c(=O)c(-c2ccccc2)c(O)c2ccccc21`, the Potency was greater than 76.9 µM.

As for `CC(=O)N1CCN(c2ccc(NCc3ccc(C(C)C)cc3)cc2)CC1`, the Potency is 7.71 µM (active).

With `CC(C)(C)Oc1ncc(Br)c(OC(C)(C)C)n1`, the Potency is greater than 76.9 µM.

Consider `Cc1ccc(C)n1-c1ccncc1`, for which the Potency was greater than 76.9 µM.

In the case of `O=C(NCCCNC(=O)NC1CCCCC1)NC1CCCCC1`, the Potency was greater than 76.9 µM.

Turning to `O=C(O)C1CC(=O)N(Cc2cccnc2)C1` (stereo not drawn), the Potency was greater than 76.9 µM.

Consider `Cc1ccc(S(=O)(=O)NCc2csc(C)n2)c(C)c1`, for which the Potency was greater than 76.9 µM.

As for `c1ccc(CCc2nc(-c3ccncc3)no2)cc1`, the Potency was greater than 76.9 µM.

In the case of `O=C(Cn1c(=O)sc2ccccc21)Nc1ccc2c(c1)OCCO2`, the Potency is greater than 76.9 µM.

Turning to `CCCCN(C)C(=O)C1CCN(Cc2ccccn2)CC1`, the Potency was greater than 76.9 µM.

Turning to `Cc1cc(N2CCCC2)n2nc(C)c(-c3ccccc3)c2n1`, the Potency was 7.9 µM (active).

As to `O=S(=O)(c1cccc(-c2nnc(SC(F)F)n2-c2ccccc2)c1)N1CCCCC1`, the Potency was greater than 76.9 µM.

As to `Cc1cccc2cc(C#N)c(N3CCCC3)nc12`, the Potency is greater than 76.9 µM.

As for `O=C(NCc1cn2ccsc2n1)Nc1ccc(Cl)cc1`, the Potency is greater than 76.9 µM.

Consider `Cc1ccc(-c2noc(CCC(N)=O)n2)cc1`, for which the Potency was greater than 76.9 µM.

For `COc1ccc(CC(=O)Nc2ccc3c(c2)CCC3)cc1S(=O)(=O)N1CCOCC1`, the Potency is greater than 76.9 µM.

`CC(C)N(C(=O)Cn1c(SCC(=O)N2CCN(c3ccccc3)CC2)nc2ccccc21)C(C)C`: the Potency is greater than 76.9 µM.

`Cc1ccccc1-c1nnn(CC(=O)c2ccc(S(=O)(=O)N3CCCC3)cc2)n1`: the Potency is greater than 76.9 µM.

For `CS(=O)(=O)N(CC(=O)N1CCN(c2cccc(Cl)c2)CC1)c1ccccc1`, the Potency is greater than 76.9 µM.

Turning to `N#Cc1c(N)sc2c1CCN(C(=O)OCc1ccccc1)C2`, the Potency is greater than 76.9 µM.

For `CC(=O)Nc1ccc(S(=O)(=O)NCCc2ccccc2)cc1`, the Potency was greater than 76.9 µM.

Take `CC1(C)CC(=O)C=C(NCCCN2CCCC2=O)C1`: the Potency is greater than 76.9 µM.

On to `CCC(c1nnnn1Cc1ccco1)N(CCc1ccccc1)Cc1cc2ccc(OC)cc2[nH]c1=O` (stereo not drawn), for which the Potency is 14.2 µM (active).

Take `CCN1C(=O)/C(=C\N2CCN(c3cccc(Cl)c3)CC2)SC1=S`: the Potency is 7.83 µM (active).

As to `CCn1c2c(c3ccc(OC)cc31)CCCC2=O`, the Potency is greater than 76.9 µM.

As to `CCN1C(=O)/C(=C\N2CCN(c3ccccc3)CC2)SC1=S`, the Potency is 70.4 µM.

In the case of `CCOC(=O)C1CCN(C(=O)Cn2cc(C#N)c3ccccc32)CC1`, the Potency was greater than 76.9 µM.

Consider `O=C1N(Cc2ccc3c(c2)OCO3)c2ccccc2C1(O)c1c[nH]c2ccccc12` (stereo not drawn), for which the Potency was greater than 76.9 µM.

In the case of `CCCC(=O)Nc1ccc2c(c1)nc1n2CCSC1`, the Potency was greater than 76.9 µM.

On to `CCC(=O)N(Cc1cc2cc(OC)ccc2[nH]c1=O)c1ccccc1C`, for which the Potency is greater than 76.9 µM.

Turning to `Cc1cc(C)c2nc(N3CCCC3)c(C#N)cc2c1`, the Potency was greater than 76.9 µM.

On to `CCNc1nc(N)nc(Oc2ccc(OCC)nn2)n1`, for which the Potency was greater than 76.9 µM.

In the case of `CCC(=O)Nc1cccc(NC(=O)CSc2nnc(-c3ccc(NS(C)(=O)=O)cc3)n2C)c1`, the Potency was greater than 76.9 µM.

Consider `COc1ccc(-c2nc(-c3ccccc3)no2)c(OC)c1`, for which the Potency is greater than 76.9 µM.

On to `O=C(CN1CCN(c2nc(-c3ccccc3)cs2)CC1)NCc1ccc2c(c1)OCO2`, for which the Potency was greater than 76.9 µM.

As to `Cc1cc(C)cc(N(C(C)C(=O)Nc2c(C)n(C)n(-c3ccccc3)c2=O)S(C)(=O)=O)c1` (stereo not drawn), the Potency was greater than 76.9 µM.

On to `Cc1noc(C)c1C(=O)NC(C)c1ccc2c(c1)OCO2` (stereo not drawn), for which the Potency was greater than 76.9 µM.

With `COc1ccc(N2CCN(Cc3cc(=O)oc4ccc5ccccc5c34)CC2)cc1`, the Potency is 5.96 µM (active).

Consider `CCN(CC)CCN1C(=O)C(=O)/C(=C(/O)c2ccc(OC)c(OC)c2)C1c1ccccn1` (stereo not drawn), for which the Potency is greater than 76.9 µM.

As to `Fc1ccc(-c2nnc3sc(-c4ccc5c(c4)OCO5)nn23)cc1`, the Potency was greater than 76.9 µM.

For `CC(C)C(c1nnnn1C1CCCC1)N1CCN(c2ccccc2F)CC1` (stereo not drawn), the Potency is 45 µM.

For `CCOC(=O)c1cnc(-n2nc(C)cc2C)nc1-n1nc(C)cc1C`, the Potency was greater than 76.9 µM.

As to `COc1c(C)cccc1C(=O)Nc1cc(Cl)ccc1N1CCOCC1`, the Potency is greater than 76.9 µM.

As to `CN1CCC2(CC1)NC(=O)NC2=O`, the Potency was greater than 76.9 µM.

Consider `O=C(C1CCC(C(=O)N2CCCC2)CC1)N1CCCC1` (stereo not drawn), for which the Potency is greater than 76.9 µM.

For `CN(Cc1ccccc1)Cc1ccccc1F`, the Potency was greater than 76.9 µM.

Turning to `COc1cccc(C2/C(=C(/O)c3ccncc3)C(=O)C(=O)N2CCCN(C)C)c1` (stereo not drawn), the Potency is greater than 76.9 µM.

With `Cc1ccc(C2(c3ccc(C)cc3)NC(=O)N(Cc3c(C)noc3C)C2=O)cc1`, the Potency was greater than 76.9 µM.

For `CC1(C)CC(CCC(=O)Nc2ccccc2Cl)C(=O)O1` (stereo not drawn), the Potency was greater than 76.9 µM.

As to `O=C(O)C1CCCN1S(=O)(=O)c1ccc2c(c1)CCC2` (stereo not drawn), the Potency was greater than 76.9 µM.

On to `O=c1cc(Cn2nnc(-c3ccc(Cl)cc3)n2)nc2sccn12`, for which the Potency is greater than 76.9 µM.

For `Cc1ccc(C(C(=O)NC2CCCC2)N(Cc2ccco2)C(=O)CCC(=O)Nc2ccccn2)cc1` (stereo not drawn), the Potency is greater than 76.9 µM.

For `CCn1c(COc2ccccc2)nnc1SCC(=O)Nc1ccc2c(c1)OCCO2`, the Potency was greater than 76.9 µM.

`CCNC(=O)CN(c1ccc(C)cc1)S(=O)(=O)c1ccc(SC)cc1`: the Potency was greater than 76.9 µM.

As to `COC(=O)Cn1cc(C(=O)c2cccs2)c2ccccc21`, the Potency was greater than 76.9 µM.

In the case of `CCOc1nc(-c2ccc(OC)cc2)ccc1-c1noc(-c2cc(OC)c(OC)c(OC)c2)n1`, the Potency is 6.96 µM (active).

`COc1ccc2[nH]c(=O)c(CN(Cc3nnnn3CCc3ccccc3)CC3CCCO3)cc2c1` (stereo not drawn): the Potency is 35.8 µM.

On to `c1ccc(-c2cc(-c3nnc4sc(-c5ccccn5)nn34)[nH]n2)cc1`, for which the Potency is greater than 76.9 µM.

For the molecule `CCOC(=O)CSc1nnc(CNc2nc(-c3ccccc3)cs2)n1C`, the Potency is greater than 76.9 µM.

On to `CSc1cccc(NC(=O)C2CCCN2S(=O)(=O)c2ccc3c(c2)CCC(=O)N3)c1` (stereo not drawn), for which the Potency is 10.1 µM (active).

Take `COc1ccc(S(=O)(=O)N2CCN(c3ncnc4c(-c5ccccc5)nsc34)CC2)cc1`: the Potency was greater than 76.9 µM.

On to `O=C(COc1ccc(F)cc1)N(CC1=CCS(=O)(=O)C1)c1ccccc1`, for which the Potency is greater than 76.9 µM.

Turning to `COC(=O)C(CC(=O)Nc1cc(C)ccc1C)Nc1ccccc1OC` (stereo not drawn), the Potency is greater than 76.9 µM.

Consider `COC(=O)c1ccc(C2NC(=O)NC(C)=C2C(=O)N(C)C)cc1` (stereo not drawn), for which the Potency was greater than 76.9 µM.

Turning to `CN(C(=O)COc1ccccc1)c1nnc(-c2ccncc2)s1`, the Potency was greater than 76.9 µM.

Take `CCOc1ncccc1C(=O)OCc1cn2cc(Cl)ccc2n1`: the Potency is greater than 76.9 µM.

For `COc1ccc(C(c2nnnn2Cc2cccs2)N2CCN(c3ccccc3)CC2)cc1OC` (stereo not drawn), the Potency was greater than 76.9 µM.

Turning to `CCC(c1nnnn1Cc1ccccc1)N(Cc1cc2cc(OC)ccc2[nH]c1=O)CC1CCCO1` (stereo not drawn), the Potency is greater than 76.9 µM.

Take `O=C1NC(c2cc3c(cc2Cl)OCO3)Oc2ccccc21` (stereo not drawn): the Potency was greater than 76.9 µM.

`CCOc1ccc(NC(=O)N2CCN(CC)CC2)cc1`: the Potency was 11.1 µM (active).

For `Cc1cc(=O)cc(C)[nH]1`, the Potency was greater than 76.9 µM.

As for `Cc1noc(C)c1COC(=O)Cn1c(C)nc2ccccc21`, the Potency is greater than 76.9 µM.

As to `Cc1nc2c(-c3ccccc3)c(C)[nH]n2c(=O)c1Cl`, the Potency is 5.44 µM (active).

Regarding `O=C(NC1CCCCC1)c1ccc2c(=O)n(CC3CCCO3)c(=O)[nH]c2c1` (stereo not drawn), the Potency was 6.37 µM (active).

Take `Cc1nc(NC(CC(C)C)C(=O)O)c2nc(C)oc2n1` (stereo not drawn): the Potency was greater than 76.9 µM.
